Laboratory results taken from PubChem BioAssay AID1458 (National Center for Advancing Translational Sciences (NCATS), 2008).
The whole screen tested about 210,000 compounds, of which about 5,900 (2.8%) were called active. A call without a number means that no potency is given here. Inconclusive results (about 5%) are left out. The call rests on the fitted dose curve; in most records, active means well fitted activation curve with a large enough effect; inconclusive means small, poorly fitted or top-dose-only effect; inactive means no such curve, though single readings can be large or run the other way. The sample as a whole holds a higher share of actives than the screen did.

Assay: qHTS Assay for Enhancers of SMN2 Splice Variant Expression; further: nearly all actives have a fitted effect of over 55% in size
Conditions: HEK293 SMN2-luciferase splicing reporter, luminescence, 30-36 h; series mostly up to 46.1 µM
Method in brief: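 qHTS luciferase splicing reporter: luminescence rises when SMN2 exon 7 is included in transfected HEK293 cells. Compound exposure lasted 30-36 h at 37C, with 4.5 mM final sodium butyrate as control, followed by a ONE-Glo read.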
Potency means the concentration at half of the fitted maximal effect.

| Compound | Potency | activity change, positive = activation |
| --- | --- | --- |
| CCSc1ncc(Cl)c(C(=O)Nc2c(C(=O)c3ccccc3)oc3ccccc23)n1 | inactive | – |
| CCOC(=O)c1cc2c(=O)n3ccccc3nc2n(CC2CCCO2)c1=NC(=O)c1ccccc1Br (stereo not given) | inactive | – |
| CCn1cc(C(=O)N2CCN(c3cc(C)ccc3C)CC2)c(=O)c2cc(S(=O)(=O)N(C)C3CCCCC3)ccc21 | inactive | – |
| COc1cccc(CNC(=O)c2ccc3c(c2)N(Cc2ccc(C(F)(F)F)cc2)C(=O)c2ccccc2S3)c1OC | inactive | – |
| COc1ccc(CCN2C(=O)N(c3cccc(OC)c3)C(=O)C2CC(=O)Nc2ccccc2)cc1 (stereo not given) | inactive | – |
| Cn1ncc(Br)c1C(=O)NCc1cccs1 | inactive | – |
| Cc1nn2cc(-c3ccc(Cl)cc3)cnc2c1Br | 3.55 µM (active) | – |
| Cn1c(=NC(=O)CSCC(=O)N2CCCCC2)sc2ccccc21 | inactive | – |
| CCCC(=O)Nc1cccc(-c2cn3ccsc3n2)c1 | inactive | – |
| Cc1ccnc(N2CCCC(C(=O)Nc3cc(F)ccc3C)C2)n1 (stereo not given) | inactive | – |
| Cc1cc(NC(=O)c2cnn3cccnc23)n(-c2ccccc2)n1 | inactive | – |
| Cc1noc(/C=C/N(C)C)c1S(=O)(=O)N1CCCC(C(=O)Nc2cccc(F)c2)C1 (stereo not given) | inactive | – |
| Cc1cc(NC(=O)CCC2COc3ccccc3O2)no1 (stereo not given) | 12.6 µM (active) | – |
| CC(C)CNC(=O)C(=O)Nc1ccc(N(C)C)cc1 | 11.2 µM (active) | – |
| Cc1ccc(NC(=S)NC(=O)c2ccc(-c3ccccc3)cc2)c(C)c1 | inactive | – |
| CCOC(=O)c1cc2c(=O)n3ccccc3nc2n(CCCOC)c1=NC(=O)C(C)(C)Oc1ccc(Cl)cc1 | inactive | – |
| CC(=O)Nc1cccc(-c2csc(Nc3cccc(C)n3)n2)c1 | 10 µM (active) | – |
| COc1ccc(-c2noc(CSc3ccc(C)cc3)n2)cc1 | inactive | – |
| Cc1nn(CC(=O)O)c(=O)c2cc3cc(F)ccc3n12 | inactive | – |
| O=C(Nc1ccc(Br)cc1)c1cc2nc(-c3ccccc3)cc(-c3ccccc3)n2n1 | inactive | – |
| COc1ccc2[nH]cc(CCNc3ncnc4ccc(-c5ccccc5CN(C)C)cc34)c2c1 | inactive | – |
| c1ccc(-c2cn3cccnc3n2)cc1 | inactive | – |

| Compound | Potency | activity change, positive = activation |
| --- | --- | --- |
| CCOC(=O)/C(C#N)=C/c1ccc(OCC(=O)Nc2ccccc2)c(OC)c1 | inactive | – |
| CCOC(=O)N1CCC(NC(=O)c2ccc3nc(N4CCOCC4)sc3c2)CC1 | inactive | – |
| COc1ccccc1/C=C/c1nc(C#N)c(NC(C)c2ccccc2)o1 (stereo not given) | inactive | – |
| COc1ccc(CNC(=O)CS(=O)Cc2nc(-c3cccc(C)c3)oc2C)cc1 (stereo not given) | inactive | – |
| COc1ccc(CCNC(=O)c2cc(-c3ccc4c(c3)OCO4)on2)cc1OC | inactive | – |
| CCCC(=O)Nc1ccc(NC(=O)c2sc3ccccc3c2Cl)cc1 | inactive | – |
| CCOC(=O)c1cc(NC(=O)c2ccc(F)cc2)c(=O)n2c1oc1ccccc12 | inactive | – |
| COc1ccc(Nc2nc(-c3ccccc3)cs2)cc1 | 10 µM (active) | – |
| COc1cc(NC(=O)CN(C)S(=O)(=O)c2ccc3nc(C)sc3c2)cc(OC)c1 | inactive | – |
| CS(=O)(=O)N(C(=O)NC(=O)NC1CCS(=O)(=O)C1)C1CCCCC1 (stereo not given) | inactive | – |
| COc1cccc(C(=O)Nc2cc3c(cc2Br)OCCCO3)c1 | 10 µM (active) | – |
| COc1ccc(-c2csc(NC(=O)COC(=O)c3ccc(Br)o3)n2)cc1 | 0.794 µM (active) | – |
| Cn1cc([N+](=O)[O-])c(C(=O)Nc2cnn(Cc3ccc(F)cc3)c2)n1 | inactive | – |
| Cn1c(=NC(=O)CSCC(=O)N2CCOCC2)sc2ccccc21 | inactive | – |
| CCc1c(C)sc(NC(=O)/C=C/c2ccc3c(c2)OCO3)c1C(=O)OC | inactive | – |
| Cc1ccc(NN=C2C(=O)OC(C)(C)OC2=O)c(C)c1 | inactive | – |
| COc1ccc(-c2nc(-c3ccccc3)no2)c(OC)c1 | 0.447 µM (active) | – |
| CCc1ccccc1N1CC(c2nc3ccccc3n2CCCCOc2ccccc2)CC1=O (stereo not given) | inactive | – |
| Cc1cc(C(=O)OCC(=O)Nc2nnc(C(C)C)s2)c2ccccc2n1 | – | 10.4% [at 1.84 µM] (inactive) |
| COc1ccc(-c2csc(Nc3ccccn3)n2)cc1 | 2.24 µM (active) | – |
| O=c1cc(CSc2ccc(Cl)cc2)nc(N2CCOCC2)[nH]1 | inactive | – |
| Brc1cccc(-c2nnn3c2nc(NC2CCCCC2)c2ccccc23)c1 | inactive | – |

| Compound | Potency | activity change, positive = activation |
| --- | --- | --- |
| COCCNc1nc(N)c([N+](=O)[O-])c(NCCO)n1 | inactive | – |
| COc1ccc(OC)c(NC(=O)/C=C/c2ccc(C)o2)c1 | inactive | – |
| C=C1O[C@@](CO)(n2cnc3c(N)ncnc32)[C@H](O)[C@@H]1O | inactive | – |
| N#Cc1nc(/C=C/c2ccc(F)cc2)oc1NCc1ccc(F)cc1 | inactive | – |
| O=C(O)c1ccc(N/N=C/c2cn(-c3ccccc3)nc2-c2cccs2)cc1 | 7.94 µM (active) | – |
| Cc1cccc(C(=O)N2CCCN(C(=O)c3cccc(C)c3)CC2)c1 | inactive | – |
| O=C(COc1ccccc1)N1CCc2ccccc2C1 | inactive | – |
| CCOc1ccc(CCNC(=O)CN(c2ccc(C)cc2)S(=O)(=O)N(C)C)cc1OCC | inactive | – |
| O=c1[nH]c(CCl)nc2cc(-c3ccc(Cl)cc3)sc12 | 7.08 µM (active) | – |
| CCCCNC(=O)c1ccc2c(c1)NC(=O)C(C(C)C)N2 (stereo not given) | inactive | – |
| CCn1c(=O)cc(OCC(=O)Nc2cc(Cl)c(OC)cc2OC)c2ccccc21 | inactive | – |
| Cc1ccc(C(=O)Nc2nc(-c3ccccc3)ns2)cc1 | inactive | – |
| Cc1ccc(Cn2c(CCCNC(=O)C3CCCCC3)nc3ccccc32)cc1 | inactive | – |
| COc1ccc(-c2cc(-c3ccc(F)cc3)nc3c2COc2ccccc2-3)cc1 | inactive | – |
| COc1cc(SC)ccc1C(=O)NCCOc1ccccc1Cl | 12.6 µM (active) | – |
| CC(C)(C)NC(=O)Cn1cnc2cc([N+](=O)[O-])ccc2c1=O | inactive | – |
| O=C(NCc1ccccn1)Nc1ccc(F)cc1 | inactive | – |
| COc1cccc(CNC(=O)c2ccc3c(Cl)c4c(nc3c2)CCCC4)c1 | inactive | – |
| CCOC(=O)c1c(-c2ccc(OC)cc2)oc2ccc(OCc3ccc(C(=O)OC)cc3)cc12 | inactive | – |
| CCOc1ccc(NC(=O)N(CC(C)C)CC(C)C)cc1 | inactive | – |
| COc1cc(OC)c(C2C=C(C(=O)O)Nc3ncnn32)cc1OC (stereo not given) | inactive | – |
